Reference: PubChem BioAssay AID720619 (Broad Institute, 2013)
Inconclusive results are not listed. Active and inactive are the calls of the source.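 How the source made its calls: active means toxic at all three exposure times, half-maximal drop reached within twice the top dose; inconclusive means exposure times disagree, or curves are weak, flat or poorly fitted; inactive means inactive at every exposure time.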

Assay: HT-29 colorectal cell cytotoxicity, late-stage follow-up, mechanism study for HRAS target identification, Alamar Blue fluorescence, several timepoints, dry powder (AID 720619)
Conditions: HT-29 viability
[1] = 48 h, at 35 µM (top of the series)

CCC(=O)N(c1ccc(OC)c(Cl)c1)C(C(=O)NCCc1ccccc1)c1cccs1 (centres undefined)
activity, lower = more toxic [1]: 32.2% (inactive) | activity, lower = more toxic (8 h treatment, at 35 µM): 5.18%

Cc1onc(C(=O)N2CCN(C(c3ccncc3)c3ccncc3)CC2)c1[N+](=O)[O-]
activity, lower = more toxic [1]: 7.85% (inactive) | activity, lower = more toxic (8 h treatment, at 35 µM): -3.11%
